Laboratory results published in PMC7862700, “An all-to-all approach to the identification of sequence-specific readers for epigenetic DNA modifications on cytosine”.

Key:
Assay in all cases: DAPPL (digital affinity profiling via proximity ligation, sequencing); 10 mM Tris-HCl pH 7.5, 50 mM NaCl, 1 mM DTT, 4% glycerol, room temperature, 30 min; GST-TFs on glutathione beads, 16-mer random dsDNA library, 0.1% formaldehyde crosslink after washing; high values mean tight binding
Details in all cases: protein: recombinant; tags: N-terminal GST; dsDNA, one strand shown
[1] = target: T1, ERF (Homo sapiens, UniProt P50548 1-548)
T1 sequence: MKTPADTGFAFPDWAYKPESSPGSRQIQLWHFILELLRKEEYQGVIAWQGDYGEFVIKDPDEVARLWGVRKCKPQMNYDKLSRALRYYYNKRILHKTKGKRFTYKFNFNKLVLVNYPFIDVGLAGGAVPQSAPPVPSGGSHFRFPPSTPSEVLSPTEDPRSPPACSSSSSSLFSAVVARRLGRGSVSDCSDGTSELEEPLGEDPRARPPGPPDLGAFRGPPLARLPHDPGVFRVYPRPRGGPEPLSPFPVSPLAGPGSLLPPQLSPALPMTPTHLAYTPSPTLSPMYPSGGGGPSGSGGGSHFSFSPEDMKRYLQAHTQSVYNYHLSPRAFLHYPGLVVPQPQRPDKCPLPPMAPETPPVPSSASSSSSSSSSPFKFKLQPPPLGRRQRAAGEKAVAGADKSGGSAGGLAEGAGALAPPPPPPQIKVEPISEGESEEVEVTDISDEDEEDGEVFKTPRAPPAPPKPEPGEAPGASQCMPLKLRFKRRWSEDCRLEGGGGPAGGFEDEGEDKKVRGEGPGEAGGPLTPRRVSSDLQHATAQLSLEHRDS
In short: (§1)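 Human transcription factors carrying a GST fusion were produced in yeast, bound to glutathione beads, tagged with DNA barcodes and pooled together with a tag-only sample. Each pool was held with 200 nmole of a random double-stranded 16-mer DNA library in Tris/NaCl/DTT/glycerol buffer for 30 min at room temperature, then washed, crosslinked in 0.1% formaldehyde, proximity-ligated with BsaI/T4 ligase (1 h, 37 °C), PCR-amplified and sequenced on an Illumina NextSeq500. Binding signal is the read frequency of each hexamer for a given factor divided by its frequency in the tag-only sample.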

[2] = target: T2, ETV3L (Homo sapiens, UniProt Q6ZN32 1-361)
T2 sequence: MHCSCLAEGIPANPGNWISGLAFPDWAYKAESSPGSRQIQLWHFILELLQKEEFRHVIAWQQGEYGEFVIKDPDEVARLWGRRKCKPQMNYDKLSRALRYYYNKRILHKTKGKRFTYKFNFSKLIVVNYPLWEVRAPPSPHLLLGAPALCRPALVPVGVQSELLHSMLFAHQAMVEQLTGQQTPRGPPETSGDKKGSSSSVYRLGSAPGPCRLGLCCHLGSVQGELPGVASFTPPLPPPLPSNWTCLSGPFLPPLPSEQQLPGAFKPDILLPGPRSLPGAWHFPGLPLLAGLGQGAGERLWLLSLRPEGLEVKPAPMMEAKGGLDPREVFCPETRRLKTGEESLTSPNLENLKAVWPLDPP
In short: as §1

[3] = target: T3, ETS2 (Homo sapiens, UniProt P15036 1-469)
T3 sequence: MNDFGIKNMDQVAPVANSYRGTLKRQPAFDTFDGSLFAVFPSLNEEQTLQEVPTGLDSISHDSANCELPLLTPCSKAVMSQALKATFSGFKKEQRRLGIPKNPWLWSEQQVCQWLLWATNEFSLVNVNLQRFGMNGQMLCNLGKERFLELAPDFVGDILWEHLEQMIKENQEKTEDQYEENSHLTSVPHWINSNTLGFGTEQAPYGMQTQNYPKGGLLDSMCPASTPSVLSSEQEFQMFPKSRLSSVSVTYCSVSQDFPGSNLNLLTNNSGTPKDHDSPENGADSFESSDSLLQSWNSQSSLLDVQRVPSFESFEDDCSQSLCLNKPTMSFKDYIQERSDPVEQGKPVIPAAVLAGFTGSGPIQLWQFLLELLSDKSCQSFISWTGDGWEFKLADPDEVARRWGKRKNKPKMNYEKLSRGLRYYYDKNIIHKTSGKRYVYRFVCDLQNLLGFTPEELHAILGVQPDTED
In short: as §1

[4] = target: T4, SPDEF (Homo sapiens, UniProt O95238 1-335)
T4 sequence: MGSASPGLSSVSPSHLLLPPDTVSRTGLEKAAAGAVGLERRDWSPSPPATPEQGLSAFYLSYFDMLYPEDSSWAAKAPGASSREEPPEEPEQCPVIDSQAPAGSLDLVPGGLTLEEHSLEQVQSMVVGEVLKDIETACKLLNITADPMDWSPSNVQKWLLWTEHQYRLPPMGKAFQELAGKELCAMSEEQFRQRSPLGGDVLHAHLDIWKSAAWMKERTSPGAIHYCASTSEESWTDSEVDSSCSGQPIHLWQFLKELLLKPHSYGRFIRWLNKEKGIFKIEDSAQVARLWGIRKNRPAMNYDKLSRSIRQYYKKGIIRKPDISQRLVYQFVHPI
In short: as §1

[5] = target: T5, ETV7 (Homo sapiens, UniProt Q9Y603 1-341)
T5 sequence: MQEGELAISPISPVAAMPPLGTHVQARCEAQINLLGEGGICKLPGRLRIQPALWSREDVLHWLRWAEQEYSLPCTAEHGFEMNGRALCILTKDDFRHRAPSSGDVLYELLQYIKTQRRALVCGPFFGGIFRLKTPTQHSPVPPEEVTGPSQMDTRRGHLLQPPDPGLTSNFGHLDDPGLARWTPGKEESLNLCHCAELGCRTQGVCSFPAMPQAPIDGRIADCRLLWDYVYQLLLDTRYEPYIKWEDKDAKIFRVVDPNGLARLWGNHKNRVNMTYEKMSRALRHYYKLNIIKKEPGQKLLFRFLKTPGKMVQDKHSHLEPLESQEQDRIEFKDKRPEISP
In short: as §1

[6] = target: T6, ELF5 (Homo sapiens, UniProt Q9UKW6-2 1-255)
T6 sequence: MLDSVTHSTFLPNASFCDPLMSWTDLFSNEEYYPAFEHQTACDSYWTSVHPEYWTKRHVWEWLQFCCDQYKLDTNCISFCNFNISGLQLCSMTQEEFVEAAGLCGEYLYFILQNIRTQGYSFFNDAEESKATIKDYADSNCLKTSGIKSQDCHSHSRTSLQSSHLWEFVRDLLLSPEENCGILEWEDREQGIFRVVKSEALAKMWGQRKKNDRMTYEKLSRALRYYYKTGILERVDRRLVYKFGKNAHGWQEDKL
In short: as §1

[7] = target: T7, ETV3 (Homo sapiens, UniProt P41162-2 1-143)
T7 sequence: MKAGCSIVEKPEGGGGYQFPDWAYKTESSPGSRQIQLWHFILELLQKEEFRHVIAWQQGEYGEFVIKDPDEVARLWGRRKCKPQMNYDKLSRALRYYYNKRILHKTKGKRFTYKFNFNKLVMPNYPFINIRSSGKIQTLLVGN
In short: as §1

[8] = target: ETV6 (Homo sapiens, UniProt P41212 1-452)
Chain of ETV6 (P41212 whole entry): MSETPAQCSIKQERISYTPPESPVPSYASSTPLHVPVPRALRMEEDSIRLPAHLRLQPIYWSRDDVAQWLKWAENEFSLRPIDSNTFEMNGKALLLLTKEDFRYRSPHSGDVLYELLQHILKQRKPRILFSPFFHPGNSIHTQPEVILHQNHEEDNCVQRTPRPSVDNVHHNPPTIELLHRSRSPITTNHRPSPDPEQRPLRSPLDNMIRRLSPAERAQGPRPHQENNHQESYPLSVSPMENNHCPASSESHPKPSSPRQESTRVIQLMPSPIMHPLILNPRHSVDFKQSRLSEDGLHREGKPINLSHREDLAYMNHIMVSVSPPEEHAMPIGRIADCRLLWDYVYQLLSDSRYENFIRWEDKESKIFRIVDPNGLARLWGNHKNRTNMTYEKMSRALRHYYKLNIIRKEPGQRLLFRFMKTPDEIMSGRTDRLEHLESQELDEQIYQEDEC
In short: as §1

Sequence | binding signal [1] | binding signal [2] | binding signal [3] | binding signal [4] | binding signal [5] | binding signal [6] | binding signal [7] | binding signal [8]
CCCAAC | 1.24 fold enrichment (6-mer frequency, TF over GST control) | 1.13 fold enrichment (6-mer frequency, TF over GST control) | 1.13 fold enrichment (6-mer frequency, TF over GST control) | 1.19 fold enrichment (6-mer frequency, TF over GST control) | 1.06 fold enrichment (6-mer frequency, TF over GST control) | 1.12 fold enrichment (6-mer frequency, TF over GST control) | 1.05 fold enrichment (6-mer frequency, TF over GST control) | 1.17 fold enrichment (6-mer frequency, TF over GST control)
CGTCTA | 1.29 fold enrichment (6-mer frequency, TF over GST control) | 1.4 fold enrichment (6-mer frequency, TF over GST control) | 1.29 fold enrichment (6-mer frequency, TF over GST control) | 1.26 fold enrichment (6-mer frequency, TF over GST control) | 1.28 fold enrichment (6-mer frequency, TF over GST control) | 1.17 fold enrichment (6-mer frequency, TF over GST control) | 1.26 fold enrichment (6-mer frequency, TF over GST control) | 1.26 fold enrichment (6-mer frequency, TF over GST control)
TCCACC | 1.25 fold enrichment (6-mer frequency, TF over GST control) | 1.22 fold enrichment (6-mer frequency, TF over GST control) | 1.21 fold enrichment (6-mer frequency, TF over GST control) | 1.1 fold enrichment (6-mer frequency, TF over GST control) | 1.12 fold enrichment (6-mer frequency, TF over GST control) | 1.19 fold enrichment (6-mer frequency, TF over GST control) | 1.29 fold enrichment (6-mer frequency, TF over GST control) | 1.26 fold enrichment (6-mer frequency, TF over GST control)
ATTGTC | 1.23 fold enrichment (6-mer frequency, TF over GST control) | 1.14 fold enrichment (6-mer frequency, TF over GST control) | 1.17 fold enrichment (6-mer frequency, TF over GST control) | 1.17 fold enrichment (6-mer frequency, TF over GST control) | 1.23 fold enrichment (6-mer frequency, TF over GST control) | 1.2 fold enrichment (6-mer frequency, TF over GST control) | 1.22 fold enrichment (6-mer frequency, TF over GST control) | 1.13 fold enrichment (6-mer frequency, TF over GST control)
CAATCA | 1.19 fold enrichment (6-mer frequency, TF over GST control) | 1.2 fold enrichment (6-mer frequency, TF over GST control) | 1.13 fold enrichment (6-mer frequency, TF over GST control) | 1.07 fold enrichment (6-mer frequency, TF over GST control) | 1.04 fold enrichment (6-mer frequency, TF over GST control) | 1.1 fold enrichment (6-mer frequency, TF over GST control) | 1.1 fold enrichment (6-mer frequency, TF over GST control) | 1.16 fold enrichment (6-mer frequency, TF over GST control)
GCCACT | 1.16 fold enrichment (6-mer frequency, TF over GST control) | 1.07 fold enrichment (6-mer frequency, TF over GST control) | 1.19 fold enrichment (6-mer frequency, TF over GST control) | 1.15 fold enrichment (6-mer frequency, TF over GST control) | 1.12 fold enrichment (6-mer frequency, TF over GST control) | 1.16 fold enrichment (6-mer frequency, TF over GST control) | 1.16 fold enrichment (6-mer frequency, TF over GST control) | 1.21 fold enrichment (6-mer frequency, TF over GST control)
CCTGCA | 1.08 fold enrichment (6-mer frequency, TF over GST control) | 1.32 fold enrichment (6-mer frequency, TF over GST control) | 1.26 fold enrichment (6-mer frequency, TF over GST control) | 1.37 fold enrichment (6-mer frequency, TF over GST control) | 1.24 fold enrichment (6-mer frequency, TF over GST control) | 1.3 fold enrichment (6-mer frequency, TF over GST control) | 1.22 fold enrichment (6-mer frequency, TF over GST control) | 1.28 fold enrichment (6-mer frequency, TF over GST control)
GGTCCC | 1.18 fold enrichment (6-mer frequency, TF over GST control) | 1.25 fold enrichment (6-mer frequency, TF over GST control) | 1.12 fold enrichment (6-mer frequency, TF over GST control) | 1.29 fold enrichment (6-mer frequency, TF over GST control) | 1.15 fold enrichment (6-mer frequency, TF over GST control) | 1.13 fold enrichment (6-mer frequency, TF over GST control) | 1.2 fold enrichment (6-mer frequency, TF over GST control) | 1.09 fold enrichment (6-mer frequency, TF over GST control)
ATACTC | 1.36 fold enrichment (6-mer frequency, TF over GST control) | 1.22 fold enrichment (6-mer frequency, TF over GST control) | 1.26 fold enrichment (6-mer frequency, TF over GST control) | 1.32 fold enrichment (6-mer frequency, TF over GST control) | 1.23 fold enrichment (6-mer frequency, TF over GST control) | 1.25 fold enrichment (6-mer frequency, TF over GST control) | 1.33 fold enrichment (6-mer frequency, TF over GST control) | 1.33 fold enrichment (6-mer frequency, TF over GST control)
TGTAAA | 1.23 fold enrichment (6-mer frequency, TF over GST control) | 1.22 fold enrichment (6-mer frequency, TF over GST control) | 1.24 fold enrichment (6-mer frequency, TF over GST control) | 1.16 fold enrichment (6-mer frequency, TF over GST control) | 1.13 fold enrichment (6-mer frequency, TF over GST control) | 1.1 fold enrichment (6-mer frequency, TF over GST control) | 1.2 fold enrichment (6-mer frequency, TF over GST control) | 1.03 fold enrichment (6-mer frequency, TF over GST control)
CTTGTG | 1.59 fold enrichment (6-mer frequency, TF over GST control) | 1.4 fold enrichment (6-mer frequency, TF over GST control) | 1.5 fold enrichment (6-mer frequency, TF over GST control) | 1.41 fold enrichment (6-mer frequency, TF over GST control) | 1.41 fold enrichment (6-mer frequency, TF over GST control) | 1.44 fold enrichment (6-mer frequency, TF over GST control) | 1.51 fold enrichment (6-mer frequency, TF over GST control) | 1.22 fold enrichment (6-mer frequency, TF over GST control)
TGGTAC | 1.11 fold enrichment (6-mer frequency, TF over GST control) | 1.21 fold enrichment (6-mer frequency, TF over GST control) | 1.19 fold enrichment (6-mer frequency, TF over GST control) | 1.11 fold enrichment (6-mer frequency, TF over GST control) | 1.14 fold enrichment (6-mer frequency, TF over GST control) | 1.14 fold enrichment (6-mer frequency, TF over GST control) | 1.14 fold enrichment (6-mer frequency, TF over GST control) | 1.14 fold enrichment (6-mer frequency, TF over GST control)
TACTAA | 1.2 fold enrichment (6-mer frequency, TF over GST control) | 1.23 fold enrichment (6-mer frequency, TF over GST control) | 1.21 fold enrichment (6-mer frequency, TF over GST control) | 1.22 fold enrichment (6-mer frequency, TF over GST control) | 1.35 fold enrichment (6-mer frequency, TF over GST control) | 1.25 fold enrichment (6-mer frequency, TF over GST control) | 1.19 fold enrichment (6-mer frequency, TF over GST control) | 1.24 fold enrichment (6-mer frequency, TF over GST control)
GAAACG | 1.27 fold enrichment (6-mer frequency, TF over GST control) | 1.18 fold enrichment (6-mer frequency, TF over GST control) | 1.17 fold enrichment (6-mer frequency, TF over GST control) | 1.23 fold enrichment (6-mer frequency, TF over GST control) | 1.4 fold enrichment (6-mer frequency, TF over GST control) | 1.29 fold enrichment (6-mer frequency, TF over GST control) | 1.28 fold enrichment (6-mer frequency, TF over GST control) | 1.34 fold enrichment (6-mer frequency, TF over GST control)
TGTCAT | 1.38 fold enrichment (6-mer frequency, TF over GST control) | 1.19 fold enrichment (6-mer frequency, TF over GST control) | 1.12 fold enrichment (6-mer frequency, TF over GST control) | 1.17 fold enrichment (6-mer frequency, TF over GST control) | 1.1 fold enrichment (6-mer frequency, TF over GST control) | 1.09 fold enrichment (6-mer frequency, TF over GST control) | 1.12 fold enrichment (6-mer frequency, TF over GST control) | 1.11 fold enrichment (6-mer frequency, TF over GST control)
